# Test results as given in the supplement of paper PMC5919970.
# Counter-ions that a name gives are not always drawn. The full ranking holds about 2,000 compounds; the median of “fractional viability relative to vehicle” is about 0.91, and the lowest 2% start at about 0.045. For the sample, the lowest values were picked, then their nearest neighbours and some compounds at random.
# Tested on: TYKNU
# Assay: fractional viability relative to vehicle; TYKNU is a high-grade serous ovarian cancer line; higher = less growth inhibition
# Conditions: 72 h
# Summary of the method: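 TYKNU control cells or lentiCRISPRv2 knockout derivatives were plated at 500 cells per well in duplicate into drug-stamped 384-well plates holding a ~2100-compound library at 2 or 10 μM. Culture was in RPMI 1640 with 10% FBS at 37 °C in 5% CO2, with 72 h of drug treatment. Viability was measured by Cell Titer Glo luminescence, and the averaged duplicate treatment wells were normalised to duplicate control wells at the same plate position.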
# [1] = 2uM, genotype: DNM1L knockout (sgDNM1L #1)
# [2] = 2uM, genotype: sgCTRLA1 (non-targeting control)
# [3] = 10uM, genotype: DNM1L knockout (sgDNM1L #1)
# [4] = 10uM, genotype: sgCTRLA1 (non-targeting control)
SMILES,fractional viability [1],fractional viability [2],fractional viability [3],fractional viability [4]
O=C(NC[C@H](O)CN1CCc2ccccc2C1)c1cc(NC2COC2)ncn1,0.764,0.899,0.604,0.662
Nc1ccc(-c2ccc3ncc4ccc(=O)n(-c5cccc(C(F)(F)F)c5)c4c3c2)cn1 [Torin 2],0.125,0.114,0.114,0.0945
COc1ccc(-c2ccc3ncc4c(c3c2)n(-c2ccc(N3CCNCC3)c(C(F)(F)F)c2)c(=O)n4C)cn1,0.0297,0.0315,0.0158,0.0115
O=C(Nc1ccc(OC(F)(F)F)cc1)c1sccc1NCc1ccnc2ccccc12,0.926,0.906,0.215,0.181
CN1CCN(c2c(F)cc3c(=O)c(C(=O)O)cn4c3c2OCN4C)CC1 [Marbofloxacin],1.13,1.21,0.971,1.01
Cc1c(C(=O)NN2CCCCC2)nn(-c2ccc(Cl)cc2Cl)c1-c1ccc(Cl)cc1 [Rimonabant],1.11,1.01,0.575,0.753
CNC(=O)c1ccc(Nc2ncc(C(F)(F)F)c(NCc3nccnc3N(C)S(C)(=O)=O)n2)cc1,0.702,0.772,0.213,0.179
CC(C)(O)c1ccccc1CC[C@@H](SCC1(CC(=O)O)CC1)c1cccc(/C=C/c2ccc3ccc(Cl)cc3n2)c1 [Montelukast Sodium],0.809,1.13,0.762,1.05
CN(C)Cc1cccc(N/C(=C2\C(=O)Nc3cc(C(N)=O)ccc32)c2ccccc2)c1,1.01,0.992,1.05,0.912
CCS(=O)(=O)Nc1ccc2c(c1)/C(=C(/Nc1ccc(CN3CCCCC3)cc1)c1ccccc1)C(=O)N2 [Hesperadin],0.316,0.329,0.0548,0.0381
COC(=O)c1ccc2c(c1)NC(=O)/C2=C(\Nc1ccc(N(C)C(=O)CN2CCN(C)CC2)cc1)c1ccccc1 [Nintedanib (BIBF 1120)],0.903,0.889,0.152,0.147
CC#CCn1c(N2CCC[C@@H](N)C2)nc2c1c(=O)n(Cc1nc(C)c3ccccc3n1)c(=O)n2C [Linagliptin],1.22,1.14,0.918,0.986
NC(=O)c1cn(Cc2c(F)cccc2F)nn1 [Rufinamide],0.992,1.08,1.07,1.04
Cc1cc(C)nc(NS(=O)(=O)c2ccc(NC(=S)NC(=O)COc3ccc(Br)cc3Cl)cc2)n1,1.05,1.04,0.706,1.08
CN1CCN(c2ccc(Nc3cc(-c4cccc(-n5ccc6cc(C7CC7)cc(F)c6c5=O)c4CO)cn(C)c3=O)nc2)CC1,0.836,0.97,0.114,0.182
CCOC(=O)[C@@H](N)Cc1ccc(-c2cc(O[C@H](c3ccc(Cl)cc3-n3ccc(C)n3)C(F)(F)F)nc(N)n2)cc1 [Telotristat Etiprate (LX 1606 Hippurate)],0.777,1.1,0.0468,0.12
COC(=O)[C@H](Cc1ccccc1)NC(=O)[C@@H](N)CC(=O)O [Aspartame],1.02,1.15,0.941,0.985
COc1ccc(C[C@H](NC(=O)[C@H](C)NC(=O)CN2CCOCC2)C(=O)N[C@@H](Cc2ccccc2)C(=O)[C@@]2(C)CO2)cc1,0.0589,0.0514,0.0565,0.0416
COC[C@H](NC(=O)c1cnc(C)s1)C(=O)N[C@@H](COC)C(=O)N[C@@H](Cc1ccccc1)C(=O)[C@@]1(C)CO1 [Oprozomib (ONX 0912)],0.0658,0.0656,0.055,0.0445
CC(NC(=O)C(Cc1ccccc1)NC(=O)OCc1ccccc1)C(=O)CF (configuration not stated),0.85,0.869,0.793,0.606

SMILES,fractional viability [1],fractional viability [2],fractional viability [3],fractional viability [4]
CC(C)C[C@H](NC(=O)[C@H](Cc1ccccc1)NC(=O)c1cnccn1)B(O)O [Bortezomib (PS-341)],0.1,0.0838,0.101,0.0762
CC(C)C[C@H](NC(=O)[C@H](CCc1ccccc1)NC(=O)CN1CCOCC1)C(=O)N[C@@H](Cc1ccccc1)C(=O)N[C@@H](CC(C)C)C(=O)[C@@]1(C)CO1 [Carfilzomib (PR-171)],0.0773,0.0587,0.0559,0.057
C[C@@]1(C(=O)Nc2ccc(F)nc2)CCCN1c1nc(Nc2cc(C3CC3)n[nH]2)c2cccn2n1,0.561,0.689,0.282,0.252
O=C(N/N=C/c1cc(O)c(O)cc1O)c1cc2ccccc2cc1O [Dyngo-4a],0.912,1.05,0.857,0.867
Oc1ccc(Cc2nc3c(Cc4ccccc4)nc(-c4ccc(O)cc4)cn3c2O)cc1 [Coelenterazine],0.928,1.05,0.977,0.839
O=C1N=C(O)NC1(c1ccccc1)c1ccccc1 [Phenytoin sodium],1.03,1.09,0.864,1.04
CCc1cc(Nc2nccc(-c3c(-c4ccc(OC)c(C(=O)Nc5c(F)cccc5F)c4)nc4ccccn34)n2)c(OC)cc1N1CCC(N2CCN(S(C)(=O)=O)CC2)CC1,1.12,1.04,0.72,0.915
CC(O)c1cc(C(=O)N[C@@H](C)Cn2ccc(-c3ccc(C#N)c(Cl)c3)n2)n[nH]1 (some centres not stated),0.762,0.897,0.94,0.769
CN(C)Cc1c(C(=O)NCCOc2ccc(C(=O)NO)cc2)oc2ccccc12,0.184,0.244,0.0877,0.133
COc1cccc(-n2c(=O)[nH]c3cc(Cl)n(-c4ccc(-c5cccc(OC)c5O)cc4)c3c2=O)c1,0.844,1.02,0.857,0.918
COc1ccc2[nH]cc(/C=C3\C(=O)Nc4ccc(NC(=O)CCN5CCCCC5)cc43)c2c1,0.761,0.929,0.809,0.795
CN1CCCN(C(=O)c2cccc(-c3ccc(/C=C4/C(=O)Nc5ccc(Cl)cc54)o3)c2)CC1,0.0585,0.0575,0.0139,0.00867
CN1CCN(C(=O)c2cc3cc(Cl)ccc3[nH]2)CC1,1.13,1.23,0.961,1.16
O=C(Nc1nc2cccc(-c3ccc(CN4CCS(=O)(=O)CC4)cc3)n2n1)C1CC1 [Filgotinib (GLPG0634)],0.73,0.849,0.493,0.573
CC(=O)Oc1ccccc1C(=O)O [Aspirin],0.863,1.09,1.01,1.05
CC(=O)OCOC(=O)CN(CC(=O)OCOC(C)=O)c1ccccc1OCCOc1ccccc1N(CC(=O)OCOC(C)=O)CC(=O)OCOC(C)=O,0.391,0.569,0.0416,0.0639
O=C(NNc1nc2cc(F)ccc2n2cccc12)c1cnccn1,0.358,0.282,0.269,0.247
Nc1c(CC(=O)O)cccc1C(=O)c1ccc(Br)cc1 [Bromfenac Sodium],0.888,1.1,0.801,1.05
CCN(CC)CCNC(=O)c1c(C)[nH]c(/C=C2\C(=O)Nc3ccc(F)cc32)c1C [Sunitinib Malate],0.853,0.819,0.169,0.122
"Cc1[nH]c(/C=C2\C(=O)Nc3ccccc32)c(C)c1CCC(=O)O [TSU-68 (SU6668, Orantinib)]",0.962,1.11,0.869,1.02

SMILES,fractional viability [1],fractional viability [2],fractional viability [3],fractional viability [4]
CCN(CC)CCNC(=O)c1c(C)[nH]c(/C=C2\C(=O)Nc3ccc(F)cc32)c1C [Sunitinib],0.544,0.67,0.0734,0.0439
CCN(CC)CCNC(=O)c1ccc(N)cc1 [Procainamide HCl],0.791,1,0.633,0.929
"O=C(c1ccc(F)c(F)c1Nc1ccc(I)cc1F)N1CC(O)([C@@H]2CCCCN2)C1 [Cobimetinib (GDC-0973, RG7420)]",0.814,1.03,0.942,0.846
Nc1ccc2ncnc(NCCc3ccc(Oc4ccccc4)cc3)c2c1,0.604,0.444,0.596,0.43
COc1cc(/C=C/C(=O)N2CCC=CC2=O)cc(OC)c1OC [Piperlongumine],0.302,0.319,0.0446,0.0292
COc1cc(/C=C/C(=O)N2CCN(CC(=O)N3CCCC3)CC2)cc(OC)c1OC [Cinepazide maleate],1.08,0.973,1.1,1.02
COc1ccc(/C=C\c2cc(OC)c(OC)c(OC)c2)cc1O [Combretastatin A4],0.11,0.122,0.111,0.073
COc1ccc2cc(OCC3(C(=O)O)CN(C(=O)c4ccc(F)cc4)C3)ccc2c1,0.822,1.12,0.788,1.11
COCCOc1ccc2c(c1)ncn2-c1ccc2cccc(N3CCC(N)CC3)c2n1,0.892,0.893,0.13,0.139
Cc1cc(C)c(CNC(=O)c2cc(-c3ccc(N4CCN(C)CC4)nc3)cc3c2c(C)cn3C(C)C)c(=O)[nH]1,0.782,1.03,0.669,0.609
O=C(NC1CC1)c1cc(-c2cccs2)on1 [Isoxazole 9 (ISX-9)],0.927,0.844,0.795,0.662
CC(CNC(=O)c1cccnc1)NC(=O)c1cccnc1 (configuration not stated) [Nicaraven],0.754,1.07,0.726,0.99
"CCCS(=O)(=O)Nc1ccc(F)c(C(=O)c2c[nH]c3ncc(-c4ccc(Cl)cc4)cc23)c1F [Vemurafenib (PLX4032, RG7204)]",1.05,1.26,0.823,0.974
COc1ncc(-c2ccc3nccc(-c4ccnnc4)c3c2)cc1NS(=O)(=O)c1ccc(F)cc1F,0.446,0.184,0.0665,0.0352
COC(=O)N[C@H](C(=O)N1CCC[C@H]1c1ncc(-c2ccc(-c3ccc(-c4cnc([C@@H]5CCCN5C(=O)[C@@H](NC(=O)OC)C(C)C)[nH]4)cc3)cc2)[nH]1)C(C)C,1.04,1,0.511,0.654
C=CC(=O)Nc1ccc2ncnc(Nc3cccc(Br)c3)c2c1,0.927,0.921,0.248,0.317
C=CC(=O)Nc1ccc2ncnc(Nc3ccc(OCc4cccc(F)c4)c(Cl)c3)c2c1,0.704,0.853,0.044,0.0416
CS(=O)(=O)CCNCc1ccc(-c2ccc3ncnc(Nc4ccc(OCc5cccc(F)c5)c(Cl)c4)c3c2)o1,1.08,1.02,0.179,0.303
